Entries with a potency or affinity are not part of this list. Active and inactive are the calls of the source. The rule behind the calls is not given here.

The nature of this experiment: toxicity to human HeLa cells – cell-based, 48 h, plate reader, cherry-picks, cytotoxicity control, dose response (AID 504942). Particulars: series mostly up to 38 µM.
Consider `CCOC(=O)N1CCN(c2ccc(Cl)cc2)CC1`, for which the call was inactive.

On to `O=C(NC1CCCCCCC1)c1cccc(Cl)c1`, for which the outcome was inactive.

With `O=[N+]([O-])c1ccc(N2CCCC2)nc1`, the call was inactive.

Turning to `O=C1N[C@@H](Cc2ccccc2)[C@@H](c2ccco2)O1`, the compound was classed as inactive.

Regarding `Cc1ccc(S(=O)(=O)NCCC(C)C)cc1[N+](=O)[O-]`, the outcome was inactive.

As to `O=C1C=C(c2cccc(Cl)c2)C[C@@H](c2ccc(F)cc2)C1`, the compound was called inactive.

With `OC(c1cccc(Cl)c1)c1nccc2ccccc12` (stereo not given), the compound was classed as inactive.

Turning to `CC(C)(C)NC(=O)c1cc(Cl)ccc1[N+](=O)[O-]`, the call was inactive.

Take `COC(=O)c1cc(-c2ccc(OC)cc2)on1`: the call was inactive.

With `O=C(NC1CCS(=O)(=O)C1)c1cccc(Br)c1` (stereo not given), the result was inactive.

In the case of `CCOc1ccc(CNC2CCCc3ccccc32)cc1` (stereo not given), the call was inactive.

With `CCCNS(=O)(=O)c1ccc(OC)c(Cl)c1Cl`, the call was inactive.

As to `O=CN(c1ccccc1)c1ccc2ccccc2c1`, the outcome was inactive.

For the compound `Cc1ccc(C)c(S(=O)(=O)NC2CCSC2=O)c1` (stereo not given), the compound was called inactive.

For `N#CC(c1ccc(Cl)cc1)c1ccc(Cl)nn1` (stereo not given), the result was inactive.

`O=C1C2C(C(=O)N1Cc1ccco1)C1C=CC2C12CC2` (stereo not given): the outcome was inactive.

With `COC(=O)c1ccc(NC(=S)N2CCCC2)cc1`, the outcome was inactive.

On to `N#CC(c1ccc(Cl)nn1)c1c(F)cccc1Cl` (stereo not given), for which the compound was classed as inactive.

For `CCC(C)NS(=O)(=O)c1ccc(OC)c(Cl)c1Cl` (stereo not given), the compound was classed as inactive.

As to `COc1ccc(N=C(C)C2=C(O)CSC2=O)cc1`, the compound was called inactive.

Regarding `CCOC(=O)CCCn1ncn2c(cc3occc32)c1=O`, the call was inactive.

Regarding `Nc1ccc(OCc2ccccc2)cc1[N+](=O)[O-]`, the outcome was inactive.

Regarding `O=C1C=C(c2cc(F)ccc2F)C[C@@H](c2ccc(F)cc2)C1`, the result was inactive.

With `COC(=O)c1ccc(OC(=O)c2cccs2)cc1`, the compound was called inactive.

In the case of `Cc1cc(C)nc(N(C#N)Cc2cccc([N+](=O)[O-])c2)n1`, the call was inactive.

As for `O=[N+]([O-])c1ccc(N2CCCCC2)cc1`, the compound was called inactive.

As for `COC(=O)c1ccc(OC(=O)c2ccco2)cc1`, the result was inactive.

Turning to `CCOC(=O)CC(C#N)c1cn(C)c2ccccc12` (stereo not given), the compound was called inactive.

As to `CCCCCC1CC(COc2ccccc2)OC1=O` (stereo not given), the result was inactive.

Consider `CCOC(=O)c1cc2c(s1)-c1c(C)cccc1OC2`, for which the call was inactive.

Source of the values: PubChem BioAssay AID504942 (Broad Institute, 2011).
